For the first experiment, the target named is ARL4D. As to the kind of experiment: pooled miR-30 sensor sort-seq; sequence = guide strand. The conditions noted are these: shRNA.
For the sequence TCGGTGTTGAAGCCTTTGGTGG, the sensor-assay potency score (higher = more potent) is -1.59.

As to AACTCCTTGAACTTGAGGCGGT, the sensor-assay potency score (higher = more potent) was -0.138.

For the sequence TGGACAAACTCCTTGAACTTGA, the sensor-assay potency score (higher = more potent) was -0.891.

TTGGAAGGTGATGCCACGCGAT gave a sensor-assay potency score (higher = more potent) of -0.67.

As for TAGACCGTCTGTCCGGCGGGTA, the sensor-assay potency score (higher = more potent) is -1.34.

For TTCCTCTTGAGGATCATCTCAT, the sensor-assay potency score (higher = more potent) turned out to be 0.0255.

On to TACGTCTCCACAGTCCTGCAGC, for which the sensor-assay potency score (higher = more potent) is -0.421.

For TTGTTGGCCAGCACCAGCACTG, the sensor-assay potency score (higher = more potent) was -0.806.

Regarding TTTGGTGGGGACACTCTGGACA, the sensor-assay potency score (higher = more potent) was -0.71.

Sequence TGGAAGGTGATGCCACGCGATC came in with a sensor-assay potency score (higher = more potent) of -1.76.

Sequence TCCTCTTGAGGATCATCTCATA yielded a sensor-assay potency score (higher = more potent) of -1.96.

In the case of ACACTCTGGACAAACTCCTTGA, the sensor-assay potency score (higher = more potent) is -0.682.

Take AACACTAGACCGTCTGTCCGGC: the sensor-assay potency score (higher = more potent) is -0.396.

The sequence AAGAGCGCCACAGTGGTCGCAG returned a sensor-assay potency score (higher = more potent) of -0.161.

TTGCACATGAGTGAGAGTGGCG registered a sensor-assay potency score (higher = more potent) of -0.774.

The target in the next experiment is ARL8B. The experiment is described as above. The conditions noted are these: shRNA.
TTACCTTTAGTTACCTTCCTCA showed a sensor-assay potency score (higher = more potent) of 0.244.

TTGAATAGCAGCAAATTTCTCT registered a sensor-assay potency score (higher = more potent) of 0.213.

Sequence TAATTCTAGGATTATAGCCAAG had a sensor-assay potency score (higher = more potent) of -1.33.

Turning to TTTCCAAGCACTAGCACTGGAA, the sensor-assay potency score (higher = more potent) was -1.03.

With TATCTTCACTGAATTGACCTGA, the sensor-assay potency score (higher = more potent) was 0.755.

As for TTTATCTAGAAGATTATGTAGC, the sensor-assay potency score (higher = more potent) came out at 0.313.

For TATCATGTAAACAATAGCATTG, the sensor-assay potency score (higher = more potent) is -1.05.

In the case of TTTCTCTATCCTGAATAGCAGA, the sensor-assay potency score (higher = more potent) is -1.1.

Turning to TGTGATATCTATATTATCCTTT, the sensor-assay potency score (higher = more potent) was 0.458.

TAAACAATAGCATTGACTCCTC registered a sensor-assay potency score (higher = more potent) of -0.391.

For the sequence TTTCACGATCTGCAGCATCTAT, the sensor-assay potency score (higher = more potent) is -0.778.

In the case of TTTCGGGAAGCTTCTATCTTTT, the sensor-assay potency score (higher = more potent) was -1.11.

The next experiment concerns the target ARPC1A. The experiment is described as above. The conditions noted are these: shRNA.
In turn, TAACAAACAGAAATGAGTCGTG returned a sensor-assay potency score (higher = more potent) of 0.708.

In turn, AAATTTGCGACAATCTTGCTTG registered a sensor-assay potency score (higher = more potent) of -0.036.

For TCTGAGACAAATGACACACTTA, the sensor-assay potency score (higher = more potent) came to 0.156.

With TTTTGGAATATCTAACTTGGAG, the sensor-assay potency score (higher = more potent) was -0.944.

Take TATTCAAACAAAACCACACGGC: the sensor-assay potency score (higher = more potent) was -0.11.

The sequence TTTAATGTGCTTGCTCACCCAC returned a sensor-assay potency score (higher = more potent) of -0.282.

As to TTGAGTGATGCTATTCTGGTGC, the sensor-assay potency score (higher = more potent) was found to be 0.522.

In turn, TTGGCTTCCAAACACCATCTTT registered a sensor-assay potency score (higher = more potent) of -0.586.

In turn, TTTGGAATATCTAACTTGGAGA registered a sensor-assay potency score (higher = more potent) of -0.835.

For the sequence ATTTGAAGTCACATGATCCTGC, the sensor-assay potency score (higher = more potent) worked out at 0.383.

In turn, TATAGATGTGCACTTCGTGATT registered a sensor-assay potency score (higher = more potent) of -0.958.

TGAAGTCACATGATCCTGCTGC showed a sensor-assay potency score (higher = more potent) of 0.622.

For the origin of these results see the OligoGym collection.
Also: reference of the scale not given here.
